GALK inh = galactokinase (human) inhibition; Purified GALK, Kinase-Glo residual ATP luminescence; Potency, µM (highest dose often 57.5 µM), usual class: inhibitors; hit rate 0.007% among 270,000
Target sequence (P51570 whole entry, looked up): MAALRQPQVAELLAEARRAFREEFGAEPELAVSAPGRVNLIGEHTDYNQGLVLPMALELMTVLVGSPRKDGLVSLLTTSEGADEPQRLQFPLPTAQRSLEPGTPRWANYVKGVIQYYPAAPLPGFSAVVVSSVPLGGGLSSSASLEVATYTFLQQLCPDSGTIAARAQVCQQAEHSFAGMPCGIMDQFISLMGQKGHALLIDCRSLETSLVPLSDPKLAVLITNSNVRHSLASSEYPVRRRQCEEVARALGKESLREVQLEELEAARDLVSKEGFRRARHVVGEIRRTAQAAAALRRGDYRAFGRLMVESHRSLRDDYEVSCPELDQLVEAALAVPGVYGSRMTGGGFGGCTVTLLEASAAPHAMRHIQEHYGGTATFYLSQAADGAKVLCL
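Galactose (100 uM) and ATP (35 uM) were turned over by 5 nM GALK for 1 h at RT. Kinase-Glo Plus then converted the remaining ATP into a luminescent signal.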
Coupling enz = inhibits coupling enzyme system, counter-screen for aldolase hits; hit rate 0.67% among 290,000; activity change, negative = inhibition, % at 58.2 µM, hits read low; coupling enzyme system counterscreen, AmpLite Red fluorescence; in the data active = activity change below about -30%
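Final compound at 57.5 uM, incubated 10 min at RT with coupling enzyme reagent (glyceraldehyde-3-phosphate), then 20 min with substrate and AmpLite Red detection. Fluorescence read at 525/598 nm; tests interference with the coupling assay, not aldolase inhibition.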
TrxR1 substrate = rat thioredoxin reductase 1 substrate activity | O89049 | purified TrxR1 substrate turnover, NADPH consumption readout | Potency, µM (top dose mostly 114 µM) | hit rate 0.01% among 390,000 | AID 588456; also: nearly all actives have a fitted effect of over 50% in size
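Rat TrxR1, dispensed at 90 nM, was prereduced with 400 uM NADPH (final) for 5 min at ~22 deg C, then incubated with compound 15 min before 400 uM selenite. A first-read NADPH fluorescence drop versus no-compound background flagged substrates.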
TrxR1 inh = rat TrxR1 inhibition; O89049; recombinant rTrxR1, NADPH fluorescence consumption, selenite substrate; Potency, µM (doses to about 114 µM), hits mostly inhibitors; hit rate 1% among 390,000; also: nearly all actives have a fitted effect of over 65% in size
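Rat TrxR1 (90 nM in the dispensed reagent) was pre-reduced with 400 uM NADPH for 5 min at room temperature, then incubated with compound for 15 min. After 400 uM selenite was added, NADPH fluorescence (Ex 340/Em 450 nm) was followed for 8 min.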
RORgamma inh = inhibitors of mouse ROR gamma transcriptional activity; AID 2551; Drosophila S2 Gal4-RORgamma UAS-luciferase reporter, 20 h; Potency, µM (titrated, usually from 53.6 µM), hits mostly inhibitors; hit rate 5.4% among 310,000; P51450; also: nearly all actives have a fitted effect of over 60% in size
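A Gal4/UAS one-hybrid system in insect cells: metallothionein-promoter Gal4–ROR gamma fusion plus Photinus luciferase reporter. Copper sulfate 700 uM final, 20 hr ambient incubation, luminescent detection after 10 min with reagent.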
VP16 counter = Gal4-VP16 reporter inhibition counter-screen | Drosophila S2 Gal4-VP16 UAS-luciferase, luminescence, 20 h | Potency, µM (doses to about 53.6 µM), usual class: inhibitors | hit rate 3.5% among 310,000 | AID 2546;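 also: Gal4-VP16 expression switched on by copper sulfate through the metallothionein promoter; nearly all actives have a fitted effect of over 50% in size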
Of the large screens only hits and unclear results are named; the others gave an inactive call. Rows were chosen to be rich in hits. Some 5.9% of all compounds tested hit in one or more screens of this group. Unless noted, calls follow the shape of the dose curve; as a rule, active = well fitted curve in the direction sought with a large enough effect; inconclusive = small, poorly fitted or top-dose-only effect, or another doubt; inactive = no such curve, though single readings can be large; an effect the other way counts as inactive or inconclusive.

COc1cc2cc(CN(CCc3cccc(C)c3)C(=S)NCCCN3CCOCC3)c(=O)[nH]c2cc1OC	RORgamma inh 7.08µM, VP16 counter inconclusive
Cc1ccc(SCCNC(=S)Nc2ccccc2)cc1	RORgamma inh 0.79µM, VP16 counter 1µM
CN1/C(=C\C=Nc2ccc3ccccc3c2)C(C)(C)c2ccccc21	RORgamma inh 3.16µM, VP16 counter 4.47µM (no result: TrxR1 substrate, TrxR1 inh)
Cc1ccc(SC(CC(=O)c2ccc(C)cc2)C(=O)O)cc1 (stereo not given)	TrxR1 inh 40µM, RORgamma inh inconclusive, VP16 counter inconclusive
CC(C)Oc1cccc(C(=O)NC(=S)Nc2cccc(NC(=O)c3ccccc3Cl)c2)c1	RORgamma inh 11.2µM, VP16 counter 8.91µM
CC(=O)Nc1cccc(/C(C)=N/NC(=O)c2ccc(O)cc2)c1	RORgamma inh 11µM, VP16 counter inconclusive
C=CCNC(=S)NNC(=O)COc1ccc(Br)cc1	RORgamma inh 5µM, VP16 counter 3.5µM
CC(C)=CCC1=C(O)c2ccccc2C(=O)C1=O	Coupling enz -61, RORgamma inh inconclusive, VP16 counter inconclusive (no result: GALK inh, TrxR1 substrate, TrxR1 inh)
CCN(Cc1ccccc1)Cc1c(C)[nH]c2c(C)c(C)ccc2c1=O	none
CCN1C(=NCCc2c[nH]c3ccccc23)N[C@@H](c2ccccc2)C(C(=O)OC)=C1C	RORgamma inh inconclusive (no result: GALK inh, TrxR1 substrate, TrxR1 inh)
CCOc1ccc(-c2cc(CCCC(=O)Nc3cccc(OC)c3)no2)cc1	RORgamma inh 0.126µM, VP16 counter inconclusive
Cc1cc(Sc2nnc(/N=C/N(C)C)s2)c2ccccc2n1	TrxR1 inh 2.5µM, RORgamma inh 8.9µM, VP16 counter inconclusive
CN1/C(=C\C=N\NC(=O)c2ccc(O)cc2)C(C)(C)c2ccccc21	RORgamma inh 4.47µM, VP16 counter 2.51µM
Cc1ccc2c(C)nc(N/C(N)=N/S(=O)(=O)c3ccccc3)nc2c1	none (no result: Coupling enz)
O=C1N[C@@H](Cc2ccccc2)C(=O)N2CCCC12 (stereo not given in full)	none (no result: GALK inh)
Cc1csc2c(N3CCN(C(=O)Nc4ccc(OC(F)(F)F)cc4)CC3)ncnc12	RORgamma inh inconclusive, VP16 counter 13µM
COc1ccccc1/C=N/NC(=O)c1ccc(NC(=O)c2cccc([N+](=O)[O-])c2)cc1	none (no result: TrxR1 substrate, TrxR1 inh)
Cc1c(CCC(=O)O)c(=O)oc2cc(OCc3ccccc3Br)ccc12	TrxR1 inh inconclusive, VP16 counter 3.16µM
C=CCc1cccc(CNc2cnc3ccccc3c2)c1O	RORgamma inh inconclusive, VP16 counter 7.1µM
COc1ccc2cc(C(c3nnnn3C(C)(C)C)N3CCc4ccccc4C3)c(=O)[nH]c2c1 (stereo not given)	RORgamma inh inconclusive (no result: TrxR1 substrate, TrxR1 inh)
CC1(C)Cc2cccc(OCC(=O)N3CCN(S(=O)(=O)c4ccc(F)cc4)CC3)c2O1	none
CCCOCc1ccc(O)c2ncccc12	RORgamma inh 1.3µM, VP16 counter 3.5µM
CNC(=S)N/N=C/c1cn(CCOc2cccc(OC)c2)c2ccccc12	RORgamma inh 1µM, VP16 counter 5.01µM
c1ccc(CSCc2nc3ccccc3[nH]2)cc1	none
CCN(c1ccccc1)S(=O)(=O)c1ccc(C(=O)Nc2ncccc2O)cc1	RORgamma inh 20µM, VP16 counter inconclusive (no result: Coupling enz)
CCCCn1c(SCC(=O)NCc2ccco2)nc2cc(S(N)(=O)=O)ccc21	none
COC(=O)c1sc(NC(=S)NNC(=O)c2c(Br)c(C)nn2C)c(C(=O)OC)c1C	TrxR1 inh inconclusive, RORgamma inh 6.3µM, VP16 counter inconclusive
O=C(CSC1=Nc2ccccc2C2=NC(CC(=O)N3CCN(c4ccccc4)CC3)C(=O)N12)NCC1CCCO1 (stereo not given)	none
O=C(NCc1ccc(Cl)cc1)C1CCN(S(=O)(=O)c2cccc3nonc23)CC1	none
COc1ccc(/C=C2\CCCC3C2=NC(=S)NC3c2ccc(OC)cc2)cc1 (stereo not given)	TrxR1 inh inconclusive, RORgamma inh 6.31µM, VP16 counter 12.6µM
CC(=O)c1ccc(NC(=S)N2CCN(c3ccccn3)CC2)cc1	none
CCCCC(=O)Nc1nnc(SCC(=O)NC2CCCC2)s1	none (no result: GALK inh)
CC(=O)Nc1ccc(S(=O)(=O)N(C)Cc2ccccc2)cc1	RORgamma inh inconclusive
O=S(=O)(NCCN1CCOCC1)c1ccc(Cl)s1	none
COC(=O)c1ccccc1S(=O)(=O)NNC(=O)Nc1ccccc1	RORgamma inh 11µM, VP16 counter inconclusive
COc1ccc(Cl)cc1NC(=S)N1CCC(c2ccc(C)cc2)C1 (stereo not given)	RORgamma inh 12.6µM
CN(c1ccc(C(=O)Nc2nccs2)cc1)S(=O)(=O)c1ccccc1	RORgamma inh 2.82µM
CCOC(=O)N1CCc2c(sc3c2c(=O)n(Cc2ccccc2)c(=O)n3Cc2cc(C)ccc2C)C1	none (no result: GALK inh, Coupling enz, RORgamma inh, VP16 counter)
Cc1ccc(S(=O)(=O)Oc2ccc(C)cc2/C=N/N=C2\NC(=O)C(C)S2)cc1 (stereo not given)	RORgamma inh 13µM, VP16 counter 10µM
FC(F)Oc1ccccc1NC(=S)NCc1ccco1	none
O=C(NC1CC(=O)N(c2cccc(F)c2)C1)c1ccc2c(c1)OCO2 (stereo not given)	none (no result: GALK inh, Coupling enz, RORgamma inh, VP16 counter)

Screens deposited in PubChem by National Center for Advancing Translational Sciences (NCATS).
